Results on 21 compounds are retold here after PubChem BioAssay (NCI).

SMILES strings stand for the structures. This is part of a sample that, as a whole, favours compounds with a hit. Of some 79,000 tested, about 15% had one in any assay. Unmarked numbers belong to inactive results. Calls of active or inactive are those of the source. Cut-off read from the data, not from the text of the source: active = growth inhibition above about 70%; inactive = the rest.

Experiment [1] in a line: NCI Yeast Anticancer Drug Screen. Data for the rad50 strain (AID 155).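 Note: 0% = growth of vehicle-only cultures of the same strain.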 The settings on record: S. cerevisiae rad50 strain growth inhibition, stronger effect = higher value; at 50.0 µM unless noted. The essentials: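 DNA repair mutant yeast, compound exposure, growth read-out; inhibition is taken relative to vehicle.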
A short description of experiment [2]: NCI Yeast Anticancer Drug Screen. Data for the mec2-1 strain (AID 157). The settings on record: S. cerevisiae mec2-1 strain, stronger effect = higher value; at 50.0 µM unless noted. In outline:
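Mutant yeast (mec2-1) grown with compound; growth inhibition relative to vehicle control reported.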

A short description of experiment [3]: NCI Yeast Anticancer Drug Screen. Data for the sgs1 mgt1 strain (AID 161).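 Note: 0% = growth of cultures given vehicle only.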 The settings on record: S. cerevisiae sgs1 mgt1 strain, stronger effect = higher value; at 50.0 µM unless noted. The essentials: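 Compounds are added to genetically altered yeast, and growth is compared with cultures given vehicle alone to give percent inhibition.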
Experiment [4] can be described thus: NCI Yeast Anticancer Drug Screen. Data for the cln2 rad14 strain (AID 165).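 Note: 0% = growth equal to vehicle treated cultures.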 The settings on record: S. cerevisiae cln2 rad14 strain, stronger effect = higher value; at 50.0 µM unless noted. In outline:
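Readout is yeast growth inhibition versus vehicle-treated controls, using a strain with cln2 and rad14 alterations exposed to compound.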

The nature of experiment [5]: NCI Yeast Anticancer Drug Screen. Data for the bub3 strain (AID 167). The settings on record: S. cerevisiae bub3 mutant strain, stronger effect = higher value; at 50.0 µM unless noted. In outline:
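In this screen, a yeast mutant lacking normal mitotic checkpoint function is challenged with compound. Relative growth versus vehicle gives the inhibition value.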

Experiment [6] is described as follows: NCI Yeast Anticancer Drug Screen. Data for the mlh1 rad18 strain (AID 175). The settings on record: S. cerevisiae mlh1 rad18 strain growth inhibition, stronger effect = higher value; at 50.0 µM unless noted. In outline:
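Genetically defined yeast (DNA repair-deficient) exposed to compounds; growth inhibition determined relative to vehicle.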

In the case of `Nc1cc(S(=O)(=O)O)c(O)c2c1C(=O)c1c(O)c(S(=O)(=O)O)cc(N)c1C2=O`, the growth inhibition in experiment [1] is -17.6%; in experiment [2], -1.75%; in experiment [3], -2.55%; in experiment [4], -12.8%; in experiment [5], -9.35%; in experiment [6], -18%.
As to `Oc1ccc(C(O)CN2CCCC2)cc1O` (stereo unspecified), the growth inhibition in experiment [1] was -15.7%; in experiment [2], 10.9%; in experiment [3], -0.1%; in experiment [4], -36.1%; in experiment [5], 2.7%; in experiment [6], -15.3%.
In the case of `O=C(O)C1Oc2cc3ccccc3cc2O1`, the growth inhibition in experiment [1] is 30.4%; in experiment [2], 16.4%; in experiment [3], 19.8%; in experiment [4] it was 20.3%; in experiment [5], 23.1%; in experiment [6] it was 24.5%.
For the compound `Cn1c([N+](=O)[O-])cnc1CSc1nc(-c2ccccc2)no1`, the growth inhibition in experiment [1] was 17.9%; in experiment [2] it was 1.8%; in experiment [3], 33.8%; in experiment [4], -1.1%; in experiment [5], 5.25%; in experiment [6], 33.1%.
With `COc1cccc(C)c1NC(=O)NCCCl`, the growth inhibition in experiment [1] is 17.6%; in experiment [2], 1.05%; in experiment [3], 13.2%; in experiment [4] it was -25.2%; in experiment [5], 12.1%; in experiment [6] it was 5.05%.
`Cc1nnc2sc(N/N=C/c3ccccc3)nn12`: the growth inhibition was -35.5% in experiment [1]; -29.9% in experiment [2]; -69.2% in experiment [3]; -13.8% in experiment [4]; -10.1% in experiment [5]; -71.3% in experiment [6].
With `CC(=O)N(C(C)=O)N1C(=O)CSC1=S`, the growth inhibition is -11.1% in experiment [1]; -35% in experiment [2]; -21.8% in experiment [3]; -3.4% in experiment [4]; 17.4% in experiment [5]; -7.2% in experiment [6].
In the case of `Cc1cc2c(C(C)C)c(O)c(O)c(C=NC(C)c3ccccc3)c2c(O)c1-c1c(C)cc2c(C(C)C)c(O)c(O)c(C=NC(C)c3ccccc3)c2c1O` (stereo unspecified), the growth inhibition in experiment [1] was 18.2%; in experiment [2], 7.35%; in experiment [3], 15.3%; in experiment [4], 11.9%; in experiment [5], 30.9%; in experiment [6], 7.95%.
`CC(=O)ONC(C(=O)C(C)(C)C)C(=O)C(C)(C)C`: the growth inhibition is -1.4% in experiment [1]; -4.4% in experiment [2]; -3.9% in experiment [3]; 24.7% in experiment [4]; -2.7% in experiment [5]; -4.8% in experiment [6].
Take `CCC1([N+](=O)[O-])COC(CCc2ccccc2)OC1` (stereo unspecified): the growth inhibition was 6.3% in experiment [1]; -20.9% in experiment [2]; 10.8% in experiment [3]; -30.1% in experiment [4]; -0.25% in experiment [5]; -19.9% in experiment [6].
Take `CCCCCCCCCCCCN1CCCC(O)C1` (stereo unspecified): the growth inhibition is 66.8% in experiment [1]; 60.8% in experiment [2]; 74.4% (active) in experiment [3]; 56.4% in experiment [4]; 70.6% (active) in experiment [5]; 78.1% (active) in experiment [6].
As to `CC(C)NC(=O)OCc1c(COC(=O)NC(C)C)c2n(c1Br)CCC2`, the growth inhibition in experiment [1] was 32.8%; in experiment [2], 26.1%; in experiment [3] it was -9.6%; in experiment [4], 16.9%; in experiment [5] it was 0.2%; in experiment [6] it was -51.4%.
Consider `NN1CCN(CCO)CC1`, for which the growth inhibition is -0.1% in experiment [1]; -39.6% in experiment [2]; -3.3% in experiment [3]; 12.2% in experiment [4]; -4% in experiment [5]; 21.6% in experiment [6].
Consider `COc1ccc(N2CC[N+](c3ccc(N(C)C)cc3)=C2C2=[N+](c3ccc(N(C)C)cc3)CCN2c2ccc(OC)cc2)cc1`, for which the growth inhibition in experiment [1] was 0.3%; in experiment [2], -6.8%; in experiment [3], -17.4%; in experiment [4], -7.6%; in experiment [5] it was -10.2%; in experiment [6] it was 20.5%.
As for `NC(=O)c1c([N+](=O)[O-])ncn1C1OC(CO)C(O)C1O` (stereo unspecified), the growth inhibition in experiment [1] is 20.5%; in experiment [2] it was -7.75%; in experiment [3], -5.8%; in experiment [4], -12.2%; in experiment [5] it was 5.8%; in experiment [6], 14.1%.
Take `O=C1OC(Oc2ccccc2)c2cc3c(cc21)OCO3` (stereo unspecified): the growth inhibition in experiment [1] is 20.4%; in experiment [2], -6.05%; in experiment [3], 21.3%; in experiment [4] it was 20.6%; in experiment [5], 17.9%; in experiment [6] it was 29.5%.
Turning to `C=CCc1cn(C2CC(OC(=O)c3ccc(Cl)cc3)C(COC(=O)c3ccc(Cl)cc3)O2)c(=O)[nH]c1=O` (stereo unspecified), the growth inhibition was -8.85% in experiment [1]; -3.6% in experiment [2]; -18.8% in experiment [3]; -8.6% in experiment [4]; 0.6% in experiment [5]; -2.4% in experiment [6].
Turning to `NC(=S)C(=S)N=Cc1c(O)c2ccccc2oc1=O`, the growth inhibition is 39.3% in experiment [1]; 29.9% in experiment [2]; 63.1% in experiment [3]; 18.9% in experiment [4]; 23.1% in experiment [5]; 40.5% in experiment [6].
Consider `COc1ccc(SSc2ccc(OC)cc2C(=O)O)c(C(=O)O)c1`, for which the growth inhibition was -4% in experiment [1]; -19.1% in experiment [2]; -21.1% in experiment [3]; 1.4% in experiment [4]; -36.1% in experiment [5]; 1.8% in experiment [6].
Regarding `O=C1CSC(c2ccc(F)cc2F)N1c1nncs1` (stereo unspecified), the growth inhibition in experiment [1] is 13.4%; in experiment [2], -3.7%; in experiment [3], 22.8%; in experiment [4], -35.2%; in experiment [5], -23.8%; in experiment [6] it was 24.2%.
Consider `CCOC(=O)c1cc(/C=C/C(C)=C/C(=O)OC)n(C)c1C`, for which the growth inhibition is 74.5% (active) in experiment [1]; 56% in experiment [2]; 79.5% (active) in experiment [3]; 34.5% in experiment [4]; 80.2% (active) in experiment [5]; 58.5% in experiment [6].
